Potency and affinity values are given separately.

The term Inhibition denotes the drop in the measured response relative to a control, in per cent.

For one experiment, the system named is Staphylococcus aureus. The following applies: Concentration 20 uM; ASSAY_TEST Inhibition of Bacterial Growth; detection method Absorption (OD600); MEDIA CAMHB; plate type 384well; NBS; CORNING #3640; time 18 hr.
For a further experiment, the system named is Escherichia coli. The following applies: Concentration 20 uM; ASSAY_TEST Inhibition of Bacterial Growth; detection method Absorption (OD600); MEDIA CAMHB; plate type 384well; NBS; CORNING #3640; time 18 hr.

Turning to `Cc1ccccc1C(OCCN(C)C)c1ccccc1.Cl` (stereo unspecified) [ORPHENADRINE HYDROCHLORIDE], the Inhibition is 13.17% in the experiment on Staphylococcus aureus and -1.64% in the experiment with Escherichia coli.

`CC(=O)S[C@@H]1CC2=CC(=O)CC[C@]2(C)[C@H]2CC[C@@]3(C)[C@@H](CC[C@@]34CCC(=O)O4)[C@H]12` [SPIRONOLACTONE]: the Inhibition in the experiment on Staphylococcus aureus is given as 18.37%; in the experiment on Escherichia coli, 5.07%.

Regarding `C[C@@H]1C[C@H]2[C@@H]3CCC4=CC(=O)C=C[C@]4(C)[C@@]3(F)[C@@H](O)C[C@]2(C)[C@H]1C(=O)CO` [DESOXIMETASONE], the Inhibition was 0.95% in the experiment on Staphylococcus aureus and 7.14% with Escherichia coli.

As to `CNCCCCOc1ccccc1Cc1ccccc1.Cl`, the Inhibition in the experiment with Staphylococcus aureus was 10.88%; with Escherichia coli, 6.1%.

For the compound `O=C(O)c1cccnc1` [NIACIN], the Inhibition with Staphylococcus aureus is listed as 1.53%; in the experiment with Escherichia coli, -3.09%.

For the compound `Cc1cnc(NC(=O)C2=C(O)c3ccccc3S(=O)(=O)N2C)s1` [MELOXICAM], the Inhibition is recorded as -0.24% in the experiment on Staphylococcus aureus and 7.37% in the experiment on Escherichia coli.

With `NS(=O)(=O)Cc1noc2ccccc12` [ZONISAMIDE], the Inhibition in the experiment on Staphylococcus aureus came to 1.04%; in the experiment with Escherichia coli it was 0.42%.

Take `CCC(=C(c1ccccc1)c1ccc(OCCN(C)C)cc1)c1ccccc1`: the Inhibition came out at 2.87% with Staphylococcus aureus and 6.04% in the experiment with Escherichia coli.

On to `CCCCNC(=O)NS(=O)(=O)c1ccc(C)cc1` [TOLBUTAMIDE], for which the Inhibition in the experiment on Staphylococcus aureus stood at 4.92%; in the experiment with Escherichia coli it was 0.97%.

As for `C[C@H]1C[C@@H]2[C@H]([C@@H](O)C[C@@]3(C)[C@H]2CC[C@]3(O)C(=O)CO)[C@@]2(C)C=CC(=O)C=C12` [METHYLPREDNISOLONE], the Inhibition was found to be 7.4% in the experiment with Staphylococcus aureus and 5% with Escherichia coli.

As for `O=C(O)c1cc(-c2ccc(F)cc2F)ccc1O` [DIFLUNISAL], the Inhibition in the experiment on Staphylococcus aureus is recorded as -11.25%; with Escherichia coli, 6.27%.

`CCCNCC(O)COc1ccccc1C(=O)CCc1ccccc1` (stereo unspecified) [PROPAFENONE]: the Inhibition turned out to be 9.33% in the experiment on Staphylococcus aureus and 8.72% in the experiment on Escherichia coli.

With `Cl.O[C@@H](c1cc(C(F)(F)F)nc2c(C(F)(F)F)cccc12)[C@H]1CCCCN1`, the figures for the Inhibition with Staphylococcus aureus and in the experiment with Escherichia coli were 36.85% and 7.08%, respectively.

As for `CC(CCc1ccccc1)NCC(O)c1ccc(O)c(C(N)=O)c1.Cl` (stereo unspecified) [LABETALOL HYDROCHLORIDE], the Inhibition with Staphylococcus aureus was found to be 13.4%; with Escherichia coli, 1.62%.

For `CC(C)NCC(O)COc1ccc(CCOCC2CC2)cc1.Cl` (stereo unspecified) [BETAXOLOL HYDROCHLORIDE], the Inhibition worked out at 7.41% in the experiment with Staphylococcus aureus and 0.81% in the experiment with Escherichia coli.

Turning to `Nc1ccc2cn[nH]c2c1`, the Inhibition in the experiment on Staphylococcus aureus was -30.24%; in the experiment on Escherichia coli it was 5.89%.

As for `CCC[C@@H]1C[C@@H](C(=O)N[C@@H]([C@H]2O[C@H](SC)[C@H](O)[C@@H](O)[C@H]2O)[C@@H](C)O)N(C)C1.Cl.O` [LINCOMYCIN HYDROCHLORIDE], the Inhibition with Staphylococcus aureus was 20.41%; with Escherichia coli, 6.86%.

For the compound `NS(=O)(=O)c1cc2c(cc1C(F)(F)F)NC(Cc1ccccc1)NS2(=O)=O` (stereo unspecified) [BENDROFLUMETHIAZIDE], the Inhibition in the experiment with Staphylococcus aureus is reported as 4.68%; in the experiment on Escherichia coli, -3.75%.

Take `COc1ccc(CC2c3cc(OC)c(OC)cc3CC[N+]2(C)CCC(=O)OCCCCCOC(=O)CC[N+]2(C)CCc3cc(OC)c(OC)cc3C2Cc2ccc(OC)c(OC)c2)cc1OC.O=S(=O)(O)c1ccccc1` (stereo unspecified): the values for the Inhibition with Staphylococcus aureus and in the experiment with Escherichia coli were 4.52% and 6.82%, respectively.

`CC(CN1c2ccccc2Sc2ccccc21)N(C)C.Cl` (stereo unspecified) [PROMETHAZINE HYDROCHLORIDE]: the Inhibition with Staphylococcus aureus is reported as 15.79%; with Escherichia coli, 1.25%.

Take `COc1nc(C)nc(Cl)c1NC1=NCCN1.Cl` [MOXONIDINE HYDROCHLORIDE]: the Inhibition with Staphylococcus aureus is listed as -14.16%; with Escherichia coli, 3.63%.

Turning to `CC1(C)O[C@@H]2C[C@H]3[C@@H]4C[C@H](F)C5=CC(=O)C=C[C@]5(C)[C@H]4[C@@H](O)C[C@]3(C)[C@]2(C(=O)CO)O1` [FLUNISOLIDE], the figures for the Inhibition in the experiment on Staphylococcus aureus and with Escherichia coli were 6.94% and 3.33%, respectively.

For the compound `C[C@H](N[C@@H](CCc1ccccc1)C(=O)O)C(=O)N1CCC[C@H]1C(=O)O` [ENALAPRILAT ANHYDROUS], the Inhibition in the experiment on Staphylococcus aureus is on record as -5.3%; in the experiment with Escherichia coli it was 7.09%.

For `CC(C)NCC(O)c1cc(O)cc(O)c1` (stereo unspecified) [METAPROTERENOL], the Inhibition in the experiment with Staphylococcus aureus is listed as -6.69%; in the experiment with Escherichia coli, -6.08%.

Regarding `CCOc1cc(N)c(Cl)cc1C(=O)NCC1CN(Cc2ccc(F)cc2)CCO1.O=C(O)CC(O)(CC(=O)O)C(=O)O` (stereo unspecified) [MOSAPRIDE CITRATE], the Inhibition in the experiment with Staphylococcus aureus was 10.04%; in the experiment on Escherichia coli, 3.47%.

For the compound `C#C[C@]1(O)CC[C@H]2[C@@H]3CCC4=CC(=O)CC[C@@H]4[C@H]3CC[C@@]21CC` [LEVONORGESTREL], the Inhibition is reported as 8.4% in the experiment on Staphylococcus aureus and 3.88% in the experiment with Escherichia coli.

For `CCN(CC)CC(=O)Nc1c(C)cccc1C` [LIDOCAINE], the Inhibition in the experiment with Staphylococcus aureus is on record as 9.46%; in the experiment on Escherichia coli it was -3.44%.

For the compound `CC(C)(C#N)c1cc(Cn2cncn2)cc(C(C)(C)C#N)c1` [ANASTROZOLE], the Inhibition was -10.48% in the experiment on Staphylococcus aureus and 4.02% in the experiment with Escherichia coli.

The values above are taken from ChEMBL document CHEMBL4513141, “CO-ADD screening of NIH (USA) - Clinical Collection” (2021).
